Only some compounds are listed: those with a hit (about 3.1% of all), similar ones and a draw of the others.
pS6 MEF inh – reduces mTORC1 signaling in Tsc2 and p53 null MEF cells | Tsc2-/- p53-/- MEF, phospho-rpS6 immunofluorescence/PI, 24 h | Potency, µM (titrated, usually from 38.3 µM), for inactives: at the highest dose activity change, negative = inhibition, usual class: inhibitors | hit rate 0.78% among 44,000 | AID 493208;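 further: plate controls were DMSO for no effect and rapamycin for full effect; nearly all actives have a fitted effect of over 50% in size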
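Plate MEFs (Tsc2-/-, p53-/-, empty vector) in DMEM/10% FBS; after 24 h add compound, incubate 24 h at 37 degree Celsius; fix in PFA/TX-100, block, stain phospho-rpS6 and 10 uM PI; scan at 488 nm; report % positive cells.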
SKOV3 invasion – inhibitors of ovarian cancer cell adhesion and invasion in omental model | SKOV3ip1-GFP adhesion/invasion on 3D omental model, fluorescence | Potency, µM (highest dose often 45.8 µM), without a hit: top-dose activity change, negative = inhibition, usual class: inhibitors | hit rate 0.1% among 46,000;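 further: plate controls were DMSO wells for no effect and tomatine positive control wells for full effect; nearly all actives have a fitted effect of over 65% in size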
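Primary human omental fibroblast/mesothelial 3D culture pre-formed 48 h. SKOV3ip1-GFP cells added with compounds (0.36-46 umol/L), incubated 2 h RT/16 h 37 C, fixed; GFP cells quantified at 488/509 nm.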
PMP22 txn – PMP22 gene transcription modulation; S16 Pmp22-F2sN Schwann cells, FLuc/NLuc coincidence luminescence, 24 h; Potency, µM (top dose mostly 57.5 µM), without a hit: top-dose activity change, negative = inhibition, usual class: inhibitors; hit rate 2% among 43,000; AID 1508649; active means clear falling dose curves in both reporters; inconclusive means both reporters move, but less clearly or upward; inactive means either reporter flat; the % is the NLuc reporter signal
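Schwann cells carrying the coincidence reporter were exposed to library compounds for 24 h at 37C, then lysed and read for FLuc and, after quenching, NLuc luminescence on a CCD imager.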
S16 F2sN tox – cytotoxicity in S16 Pmp22-F2sN Schwann cells; S16 Pmp22-F2sN Schwann cells (luciferase reporters placed in the Pmp22 gene) viability, CellTiter-Glo, 24 h; Potency, µM (doses to about 57.5 µM), inactives show at the top dose activity change, negative = cytotoxicity, most hits filed as cytotoxic; hit rate 0.48% among 43,000; further: nearly all actives have a fitted effect of over 65% in size
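Seed 500-1,000 S16 Pmp22-F2sN cells per well in phenol-red-free DMEM with 10% heat-inactivated FBS; pin-add 23 nL compound; incubate 24 h at 37C; add CellTiter-Glo, wait 15 min protected from light; read luminescence.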
p53null 32C kill – selectivity test: cytotoxicity in p53 null cells, permissive temperature; H1299-neo p53 null cells, ATP luminescence, 24 h, 32C; Potency, µM (series often up to 46.1 µM), for the others: top-dose activity change, negative = cytotoxicity, hits mostly cytotoxic; hit rate 0.62% among 55,000;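 further: 0% = DMSO only and -100% = full killing by 100 µM tamoxifen; nearly all actives have a fitted effect of over 55% in size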
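H1299-neo (p53 null) cells, 600/well, treated 24 h at 32C with compound up to 46 uM; ATPlite luminescence viability, normalized to DMSO and 100 uM tamoxifen; AC50 by Hill fit.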
p53null 39C kill – selectivity test: cytotoxicity in p53 null cells, nonpermissive temperature | Potency, µM (series often up to 46.1 µM), without a hit: at the highest dose activity, negative = cell killing, hits mostly cytotoxic | H1299 p53-null (neo) cells, 39C, ATPlite viability, 24 h | hit rate 0.97% among 55,000;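 further: 0% = DMSO only and -100% = full killing by 100 µM tamoxifen; nearly all actives have a fitted effect of over 50% in size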
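Concentration-response (up to 46 uM) was run for 24 h at the nonpermissive 39C on H1299-p53A138V or H1299-neo cells. ATP content was measured with ATPlite luminescence. AC50 values were Hill-modeled after normalizing between DMSO and 100 uM tamoxifen killing.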
The depositor's hits bear a star; i = inactive; ? = inconclusive; · = no result given. Unless noted, the call rests on the fitted dose curve; in most records, active means well fitted curve in the direction sought with a large enough effect; inconclusive means small, poorly fitted or top-dose-only effect, or another doubt; inactive means no such curve, though single readings can be large; an effect the other way counts as inactive or inconclusive. Unless noted, on the % scale 0 is the no-effect control and ±100 the full control effect; potency means the concentration at half of the fitted maximal effect.

SMILES | pS6 MEF inh | SKOV3 invasion | PMP22 txn | S16 F2sN tox | p53null 32C kill | p53null 39C kill
CN(C)c1ccc(-c2nc3ncc(Cl)c(N4CCN(CC(=O)Nc5nccs5)CC4)c3[nH]2)cc1 | · | 14% | · | · | · | ·
COc1ccc(Nc2ncc(C(=O)N3CCN(c4ccc(OC)cc4)CC3)c3ccccc23)cc1 | -9% | i | ? | -8% | 11% | 5%
COC(=O)[C@@H]1[C@H]2C[C@@H]3c4[nH]c5ccccc5c4CCN3C[C@@H]2CC[C@@H]1O | · | 5% | · | · | · | ·
CCOc1ccc(-c2cn3c(n2)sc2cc(C(=O)NCCCN4CCCCCC4)ccc23)cc1 | 3% | ? | ? | ? | 10% | -5%
COc1ccc(CNC(=O)c2nc(S(=O)(=O)Cc3ccccc3)ncc2Cl)cc1 | 21µM* | 3.5µM* | 5.3µM* | 5.6µM* | -4% | 13µM*
COc1cc(NC(=O)c2cccc3c2C(=O)N(C2CCCCC2)C3)cc(OC)c1OC | 15µM* | i | ? | ? | 17% | 10%
Cc1ccc(NC(=O)c2cc(-c3ccc(Br)s3)nc3ccccc23)cc1F | -9% | -2% | ? | 32µM* | -12% | -21%
COc1ccc(/C=C/C(=O)Nc2ccc3nc4c(c(Nc5ccc(OC)c(OC)c5)c3c2)CCCC4)cc1 | 3.7µM* | 5µM* | ? | ? | 13µM* | 6.3µM*
Cc1ccc([N+](=O)[O-])cc1S(=O)(=O)N(C)N=Cc1cnc2ccc(Br)cn12 | · | 24% | · | · | · | ·
O=C(NCC(c1ccco1)S(=O)(=O)c1cccs1)c1ccc(Cl)cc1 (stereo unspecified) | 0% | 8% | -24% | -10% | 5% | 3%
CCC[C@H](NC(=O)C(C#N)=Cc1cccc(Br)n1)c1ccccc1 | · | 12µM* | · | · | · | ·
COc1ccc(-c2nnc(SCc3cc(=O)c4cc(C)cc(C)c4[nH]3)n2C)cc1 | ? | -1% | 14µM* | ? | -5% | -12%
CN[C@@H](C)[C@H]1[C@H](O)C[C@@]2(C)[C@@H]3CC[C@H]4C(C)(C)[C@@H](NC)CC[C@@]45C[C@@]35CC[C@]12C | · | -15% | · | · | · | ·
CC(C)(C)OC(=O)N1CCC(c2c(C(=O)NCCN3CCC(Cc4ccccc4)CC3)cnn2-c2cccc(Cl)c2)CC1 | 15µM* | ? | ? | 25µM* | 4% | -122%
CC(C)(C)c1cnc(CSc2cnc(NC(=O)C3CCNCC3)s2)o1 | · | 12% | · | · | · | ·
O=c1[nH]c(=O)n([C@H]2C[C@@H](O)[C@@H](CO)O2)cc1I | · | 3% | · | · | · | ·
Cc1ccc(S(=O)(=O)c2nc(-c3ccc(F)cc3)oc2SCC(N)=O)cc1 | · | · | · | · | 3% | 4%
Cc1ccc(NS(=O)(=O)c2cc(-c3cnc(C4CC4)o3)ccc2C)cc1Cl | ? | -29% | ? | 14µM* | 39% | ?
COc1ccc(Cl)cc1NC(=O)CSc1c2c(nc3ccccc13)CCC2 | -11% | -6% | ? | 3% | 12% | 61%
COc1ccc(S(=O)(=O)NCC(c2cccs2)S(=O)(=O)c2ccc(C)cc2)cc1F (stereo unspecified) | -1% | -7% | ? | ? | 5% | 2%
CCOC(=O)[C@H](CCc1ccccc1)N[C@@H](C)C(=O)N1CCCC1C(=O)O (stereo partly specified) | · | 0% | · | · | · | ·
Cc1c(C(=O)OCCOc2ccccc2)[nH]c2c1C(=O)CC(c1ccccc1)C2 (stereo unspecified) | ? | -4% | ? | ? | 15% | ?
CCn1c(=O)cc(SCC(=O)Nc2ccc(C)c(F)c2)c2ccccc21 | 7% | 1% | -8% | 0% | 6% | -13%
COc1cc(OC)c(NC(=O)c2c3c(nc4ccccc24)C(=O)N(C2CCCCC2)C3)cc1Cl | -9% | -5% | ? | 25µM* | -29% | ?
O=S(=O)(NCC(c1ccco1)S(=O)(=O)c1cccs1)c1ccccc1 (stereo unspecified) | -16% | i | ? | 32µM* | 4% | 34%
SMILES | pS6 MEF inh | SKOV3 invasion | PMP22 txn | S16 F2sN tox | p53null 32C kill | p53null 39C kill
CCc1ccc(-n2nc(CO)c(C(=O)NC)n2)cc1 | 4% | 7% | -1% | 0% | ? | 20µM*
CCN(CC)CCCNc1sc(S(=O)(=O)c2ccccc2)nc1S(=O)(=O)c1ccc(Cl)cc1 | 9.3µM* | ? | ? | ? | 2% | ?
O=C1CC(c2nc3ccccc3n2CCCCOc2ccccc2)CN1c1ccccc1Cl (stereo unspecified) | -2% | i | ? | -24% | ? | 13µM*
Cc1cc(C)c(S(=O)(=O)NCCc2csc3nc(-c4ccc(Cl)cc4)nn23)c(C)c1 | -3% | i | ? | ? | 46% | 20µM*
O=C(C=Cc1cccnc1)NCCCCC1CCN(C(=O)c2ccccc2)CC1 | · | 4% | · | · | · | ·
CCc1ccc(NC(=O)CSc2nnc3[nH]c(=O)cc(-c4ccccc4)n23)cc1 | -3% | 3% | -18% | -12% | 2.5µM* | ?
Cc1ccc(C(C)(O)c2nc3ccccc3s2)c(C)c1 (stereo unspecified) | · | -21% | · | · | · | ·
O=C(Nc1cccc(NC(=O)c2ccccc2F)c1)c1ccccc1 | 12% | -4% | 0% | ? | -4% | 20%
Cc1ccccc1NC(=O)c1c2c(nc3ccccc13)C(=O)N(C1CCCCC1)C2 | -16% | 28% | ? | -1% | 7% | -17%
CCc1cccc(NC(=O)c2ccc3c(=O)n4nc(Nc5ccccc5OC)sc4nc3c2)c1 | -9% | i | 4.5µM* | ? | -5% | ?
COc1ccccc1-c1cc(C(F)(F)F)nc(S(=O)(=O)CCCC(=O)Nc2ccc(F)c(Cl)c2)n1 | 9% | -3% | -3% | 8% | 9% | 7%
Cc1ccc(C(=O)CSc2nc3cc(C(=O)NC4CCCC4)ccc3c(=O)n2CC2CCCO2)cc1 (stereo unspecified) | 6% | i | 24% | ? | -14% | -11%
CC(=O)NC(C)c1ccc(Oc2ccc(OC(C)C)cc2)cc1 (stereo unspecified) | · | -9% | · | · | · | ·
COc1cc([C@H]2Oc3cc([C@H]4Oc5cc(O)cc(O)c5C(=O)[C@H]4O)ccc3O[C@H]2CO)ccc1O | · | 16% | · | · | · | ·
Cc1cc(C(=O)Nc2sc3c(c2C#N)CCCC3)no1 | · | · | · | · | 14µM* | 11µM*
Clc1cccc(N2CCN(c3ncnc4c3nc3n4CCCC3)CC2)c1 | -21% | i | ? | ? | -11% | -38%
CC(C)CCOc1ccc(C2N=C(N)Nc3nc4ccccc4n32)cc1 (stereo unspecified) | ? | 13µM* | ? | -7% | · | ·

Assay outcomes from PubChem.
